The values below come from the supplement of paper PMC4188521.

Compound in the assay: CCc1cnn2c(NCc3ccc[n+]([O-])c3)cc(N3CCCC[C@H]3CCO)nc12 [dinaciclib]
Kind of assay: cell viability remaining relative to DMSO control; higher = less cytotoxic (more viable cells). The following applies: 100 nM; 24 h. The method, boiled down:
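Solid tumour cell lines from commercial cell banks were exposed to 100 nM of the test compound for 24 hr, with final DMSO ≤0.2%. Viability was read as ATP luminescence with the CellTiter-Glo assay, following the manufacturer's instructions. Remaining viability is the ratio of light units in treated wells to DMSO-treated control wells, expressed as % of DMSO control. Values are means of 2–6 plates with triplicate wells per plate.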
In the case of HCC44, the cell viability remaining came to 85.8%.

Take CAPAN2: the cell viability remaining worked out at 51.4%.

For H508, the cell viability remaining worked out at 75.7%.

Take ASPC1: the cell viability remaining amounted to 93.6%.

For RMUGS, the cell viability remaining is 62%.

For HEC265, the cell viability remaining stood at 46.7%.

For KLE, the cell viability remaining was determined as 91.8%.

As to 59M, the cell viability remaining was found to be 73.2%.

Regarding ZR751, the cell viability remaining amounted to 91.3%.

Take H2228: the cell viability remaining is 36.4%.

As for DKMG, the cell viability remaining turned out to be 44%.

Consider HEC50B, for which the cell viability remaining came to 83.4%.

As to HOS, the cell viability remaining is 36.2%.

With H1838, the cell viability remaining came to 90.6%.

In the case of G361, the cell viability remaining came out at 4.9%.

Regarding OVMANA, the cell viability remaining amounted to 87.9%.

Turning to SW620, the cell viability remaining worked out at 58.5%.

For H446, the cell viability remaining amounted to 51.2%.

As for H4, the cell viability remaining worked out at 34.1%.

As for COV318, the cell viability remaining was determined as 79.8%.

Consider H1568, for which the cell viability remaining came to 28.7%.

For MEWO, the cell viability remaining is 52.8%.

In the case of H292, the cell viability remaining was found to be 51.5%.

For the target EN, the cell viability remaining turned out to be 51.9%.

Turning to SW948, the cell viability remaining stood at 72.6%.

For SKMEL5, the cell viability remaining amounted to 76.8%.

On to HS695T, for which the cell viability remaining was found to be 72.9%.

For the target CAMA1, the cell viability remaining stood at 51.8%.

For the target CAPAN1, the cell viability remaining was found to be 85.3%.

In the case of OVISE, the cell viability remaining amounted to 94.6%.

As to SCC4, the cell viability remaining was found to be 66.5%.

As for CALU1, the cell viability remaining is 78.1%.

On to A673, for which the cell viability remaining was determined as 29.2%.

Turning to AN3CA, the cell viability remaining was found to be 13.9%.
